Experimental data taken from PubChem BioAssay.

Tests used:
[1] = system: Botulinum neurotoxin type F light chain protease (Clostridium botulinum); assay: Clostridium botulinum type F light chain protease inhibitors, microsphere substrate cleavage, validation (AID 588459); conditions: multiplex microsphere protease substrate cleavage assay, flow cytometry; at 10 µM; stronger effect = higher value
[2] = biological target: Botulinum neurotoxin type A (Clostridium botulinum) (UniProt P0DPI0); assay: BoNT/A light chain protease inhibitors, biochemical, multiplex microsphere flow cytometry, validation set (AID 588460); conditions: at 10 µM, stronger effect = higher value
Chain of Botulinum neurotoxin type A (Clostridium botulinum) (P0DPI0 whole entry, looked up): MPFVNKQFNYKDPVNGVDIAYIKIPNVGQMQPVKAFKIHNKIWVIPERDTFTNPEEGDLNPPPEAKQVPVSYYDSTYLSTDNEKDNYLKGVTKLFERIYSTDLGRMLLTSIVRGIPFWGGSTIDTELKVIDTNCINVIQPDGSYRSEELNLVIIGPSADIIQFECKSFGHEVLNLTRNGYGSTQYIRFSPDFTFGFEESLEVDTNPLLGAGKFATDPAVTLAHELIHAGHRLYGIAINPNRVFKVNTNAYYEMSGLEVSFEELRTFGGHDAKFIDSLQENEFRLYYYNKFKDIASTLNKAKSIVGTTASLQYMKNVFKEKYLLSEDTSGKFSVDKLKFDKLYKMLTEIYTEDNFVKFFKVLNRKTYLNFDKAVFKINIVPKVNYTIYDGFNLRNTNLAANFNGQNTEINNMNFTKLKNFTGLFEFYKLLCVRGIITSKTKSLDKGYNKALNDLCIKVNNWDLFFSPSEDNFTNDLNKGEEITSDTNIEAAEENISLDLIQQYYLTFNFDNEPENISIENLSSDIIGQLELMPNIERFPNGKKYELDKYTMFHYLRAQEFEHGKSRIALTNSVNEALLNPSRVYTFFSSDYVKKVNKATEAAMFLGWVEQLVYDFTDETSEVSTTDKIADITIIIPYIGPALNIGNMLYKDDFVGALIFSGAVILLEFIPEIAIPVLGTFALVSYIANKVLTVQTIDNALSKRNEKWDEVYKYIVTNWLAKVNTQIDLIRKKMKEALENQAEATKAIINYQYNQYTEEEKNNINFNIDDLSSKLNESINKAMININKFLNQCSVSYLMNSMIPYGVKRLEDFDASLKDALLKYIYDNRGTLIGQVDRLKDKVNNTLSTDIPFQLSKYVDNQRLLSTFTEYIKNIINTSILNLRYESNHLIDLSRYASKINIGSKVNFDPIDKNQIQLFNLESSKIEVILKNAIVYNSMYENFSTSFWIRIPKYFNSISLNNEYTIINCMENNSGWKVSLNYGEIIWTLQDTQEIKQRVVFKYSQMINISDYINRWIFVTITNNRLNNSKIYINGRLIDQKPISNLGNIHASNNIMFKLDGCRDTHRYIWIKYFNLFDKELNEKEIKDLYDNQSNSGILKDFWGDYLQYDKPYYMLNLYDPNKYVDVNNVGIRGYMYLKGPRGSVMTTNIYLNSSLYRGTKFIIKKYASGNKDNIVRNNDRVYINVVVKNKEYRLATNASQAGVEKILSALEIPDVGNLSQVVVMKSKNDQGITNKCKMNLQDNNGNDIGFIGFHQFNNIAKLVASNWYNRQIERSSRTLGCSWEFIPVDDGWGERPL

[3] = biological target: Lethal factor (Bacillus anthracis) (UniProt P15917); assay: Bacillus anthracis lethal factor inhibition, microsphere flow cytometry protease assay, validation at 10 µM (AID 588461); conditions: multiplex microsphere protease cleavage assay, stronger effect = higher value
Chain of Lethal factor (Bacillus anthracis) (P15917 whole entry, looked up): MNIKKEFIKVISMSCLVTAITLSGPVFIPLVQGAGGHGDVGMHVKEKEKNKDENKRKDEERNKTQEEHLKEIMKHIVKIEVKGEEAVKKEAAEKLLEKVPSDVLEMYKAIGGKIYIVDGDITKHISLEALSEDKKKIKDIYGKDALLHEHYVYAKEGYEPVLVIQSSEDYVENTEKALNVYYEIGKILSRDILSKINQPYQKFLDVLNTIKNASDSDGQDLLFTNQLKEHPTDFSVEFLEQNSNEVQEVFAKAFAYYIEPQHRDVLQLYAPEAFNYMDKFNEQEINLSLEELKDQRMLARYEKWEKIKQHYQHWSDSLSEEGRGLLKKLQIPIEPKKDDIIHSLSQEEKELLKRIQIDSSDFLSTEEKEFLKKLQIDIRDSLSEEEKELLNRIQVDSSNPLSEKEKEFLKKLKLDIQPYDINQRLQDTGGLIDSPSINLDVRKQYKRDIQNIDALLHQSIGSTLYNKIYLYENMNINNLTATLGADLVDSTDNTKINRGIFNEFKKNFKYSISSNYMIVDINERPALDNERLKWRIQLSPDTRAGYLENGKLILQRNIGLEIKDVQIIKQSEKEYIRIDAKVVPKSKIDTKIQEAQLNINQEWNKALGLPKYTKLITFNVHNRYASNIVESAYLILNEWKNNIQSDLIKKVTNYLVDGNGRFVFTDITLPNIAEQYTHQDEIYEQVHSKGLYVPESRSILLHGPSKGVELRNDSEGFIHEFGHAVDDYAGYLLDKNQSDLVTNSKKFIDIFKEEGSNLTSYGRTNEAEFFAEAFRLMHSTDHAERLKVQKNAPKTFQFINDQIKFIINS

Measured: inhibition

CC(=O)C1=C(O)C(=O)N(CC(=O)O)C1c1ccccc1Cl (stereo not drawn)
inactive: [1] -1.5% | [2] -0.5% | [3] -3%

Fc1cccc(Cc2noc(CN3CCN(c4cnccn4)CC3)n2)c1
inactive: [1] 3.7% | [2] -1.3% | [3] 0.5%

O=C(Nc1ccc(Oc2c(F)c(F)c(F)c(F)c2F)cc1)OC1CCN2Cc3ccccc3N=C12 (stereo not drawn)
inactive: [1] -1.9% | [2] -1.4% | [3] 2.6%

NNC(=O)c1cc(O)c(O)c(O)c1
inactive: [1] -3.2% | [2] -1% | [3] -2.8%

CC(=O)N/C(=C/c1ccc2c(c1)OCO2)C(=O)NCCO
inactive: [1] 3.7% | [2] 0.6% | [3] 1%

CC(C)NC[C@@H](O)c1ccc(O)c(O)c1
inactive: [1] -3.7% | [2] -0.5% | [3] -6.8%

CC(=O)c1c(C)c(C)c2n1CCn1c(C)ccc1-2
inactive: [1] -0.2% | [2] -0.1% | [3] 0.9%

Cc1ncc(CN2CCC(CO)(CCc3ccccc3)CC2)s1
inactive: [1] 1.3% | [2] 0.2% | [3] -3%

CC(=O)Oc1ccc(C2OC(=O)c3ccccc3N2C(C)=O)cc1 (stereo not drawn)
inactive: [1] 2% | [2] 0.3% | [3] 3.3%

CCc1cc2c(=O)c(-c3nc4ccccc4n3C)coc2c(CN2CCN(C)CC2)c1O
inactive: [1] -0.9% | [2] 0.3% | [3] -2.8%

C[C@]12CCC(=O)C[C@@H]1CC[C@@H]1[C@@H]2CC[C@]2(C)C=CC[C@@H]12
inactive: [1] 3.9% | [2] 0.7% | [3] -1.3%
